From PubChem
This is a sample that favours compounds with a hit; in the whole collection about 21% have one here.
Pf growth 48h: P. falciparum growth inhibition at 48 hours (one generation); P. falciparum luciferase growth in erythrocytes, 48 h; Potency, µM (series often up to 28.7 µM), without a hit: at the highest dose activity change, negative = inhibition, usual class: inhibitors; hit rate 5.9% among 310,000; AID 504832; also: potency is read from the fitted curve at half-maximal effect; % is scaled to controls: 0 for no effect and ±100 for the full control effect
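Here the parasites carry a stable luciferase gene and grow inside erythrocytes in Albumax-based RPMI medium with compound for one erythrocytic cycle. Activity is scored as loss of luminescent signal.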
NS1 function inh: influenza NS1 inhibition; hit rate 0.4% among 270,000; AID 2326; Potency, µM (top dose mostly 46.1 µM), without a hit: at the highest dose activity, positive = more growth; calls by dose curve; also: potency is read from the fitted curve at half-maximal effect; actives are rising curves; nearly all actives have a fitted effect of over 50% in size
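Read-out: OD600 growth recovery of NS1-expressing budding yeast. Cells grown overnight at 30C in -URA glucose medium, washed, resuspended and diluted 1:100 in 2% galactose assay medium, pH 6.0. Same strain lacking NS1 served as positive control.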
Shiga inhibitor: blocks Shiga toxin action in Vero cells. AID 2315. Vero cells, Shiga toxin protein synthesis inhibition reporter. hit rate 9.2% among 290,000. inhibition, % at 38.7 µM; in the data active = inhibition mostly above about 28%, no sharp cut-off; inactive = mostly below about 43%; also: 0% is about no effect
CHX counter: counter-screen hit for Shiga toxin inhibitors, cycloheximide | cell reporter, cycloheximide protein synthesis inhibition counterscreen | max response, % | hit rate 12% among 300,000; in the data active = max response mostly above about 13%, no sharp cut-off; inactive = mostly below about 14%; also: read at 38.3 µM for the half of the compounds with a filed dose; 0% is about no effect
SARS PLpro yeast: inhibitors of SARS-CoV papain-like protease in yeast | Potency, µM (highest dose often 32.9 µM), inactives show at the highest dose activity, positive = growth rescue, usual class: activators | S. cerevisiae expressing SARS-CoV PLpro, growth rescue | AID 485353 | hit rate 0.19% among 330,000; calls by dose curve; also: potency is read from the fitted curve at half-maximal effect; 0% is about no effect; nearly all actives have a fitted effect of over 55% in size
Pf growth 96h: P. falciparum growth inhibition at 96 hour, primary screen for plastid delayed-death inhibitors; P. falciparum luciferase reporter growth, 96 h; Potency, µM (titrated, usually from 28.7 µM), for inactives: at the top dose activity change, negative = inhibition, actives largely listed as inhibitors; hit rate 6.9% among 320,000; also: potency is read from the fitted curve at half-maximal effect; % is scaled to controls: 0 for no effect and ±100 for the full control effect
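Infected RBCs, 2% Hct / 0.05% parasitemia final; luciferase-reporter P. falciparum; cpd 96 h, 37 C, 5% CO2; luciferase detection reagent; luminescence.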
* hit, by the source's call; i = inactive; ? = inconclusive; . = not tested or not shown. Unless noted, calls follow the shape of the dose curve; as a rule, active = well fitted inhibition curve with a large enough effect; inconclusive = small, poorly fitted or top-dose-only effect, or another doubt; inactive = no such curve, though single readings can be large or run the other way.

SMILES	Pf growth 48h	NS1 function inh	Shiga inhibitor	CHX counter	SARS PLpro yeast	Pf growth 96h
O=C(COc1ccc(Br)cc1)NCc1ccccn1	.	-3%	9	-3	-2%	23%
COc1ccccc1-c1cc(C(=O)NCCc2ccccc2)no1	.	-76%	147*	54*	8%	.
CCOC(=O)CNC(=O)c1ccc(SCC)cc1	39%	-1%	83*	37*	0%	32%
CNC(=S)N/N=C/c1ccc(-c2ccc(C(=O)O)cc2)o1	1%	-2%	56*	23*	-6%	264%
Cc1sc(NC(=O)CN(C)C2CCCCC2)nc1-c1ccc2c(c1)CCN2S(=O)(=O)c1ccccc1	.	24%	-9	-4	-9%	2.9µM*
Cc1ccc(N2C(=O)N(CC(=O)Nc3ccc(C)cc3C)C(=O)C2C)cc1 (stereo not drawn)	0%	.	31	18	0%	5%
COC(=O)c1cc(C(=O)OCC(=O)N(C)c2ccccc2)cc([N+](=O)[O-])c1	15%	6%	2	-2	-1%	25%
CN1CCc2cccc(Cl)c2CC1	-1%	3%	.	.	.	?
O=C(Nc1cccc(C(F)(F)F)c1)n1cc(-c2ccccn2)c(N2CCOCC2)n1	?	.	2	0	-17%	?
O=C(Nc1cccc(-c2csc(Nc3ccccc3)n2)c1)c1ccccc1	31%	-42%	84*	31*	-13%	16%
CC(O)/C=C/C1OC(=O)CC1Nc1ccc(C=O)cc1 (stereo not drawn)	42%	3%	-13	1	1%	7.4µM*
COc1ccc(/C=N/NC(=O)c2ccc(Br)cc2)c(OC)c1	?	.	47	23*	-2%	?
O=C(OCc1nc2ccccc2s1)c1ccc([N+](=O)[O-])o1	13%	-66%	1	7	-45%	31%
Cc1ccc(C2C(C(=O)c3sc(-c4ccccc4)nc3C)=C(O)C(=O)N2CCN(C)C)o1 (stereo not drawn)	.	-8%	.	.	.	.
c1ccc2c([C@@H]3CCN(CCN4CCOCC4)C3)c[nH]c2c1	.	2%	.	.	.	.
Cc1nc(NC(=O)/C=C/c2ccccc2)sc1C(=O)Nc1ccc(Cl)cc1	?	5%	-14	-1	-9%	43%
O=C1C(Cl)=C(N2CCCCC2)C(=O)N1c1ccccc1	?	?	13	-1	3%	?
C/C(N)=C(/C#N)C(=O)COC(=O)CNC(=O)c1ccc(Cl)cc1Cl	13%	.	68*	13*	-7%	9%
CCOC(=O)C1CCCCN1C(=O)/C(=C/c1ccc(OC)cc1)c1ccc(OC)c(OC)c1 (stereo not drawn)	.	.	.	.	1%	.
O=c1[nH]nc(Sc2ncnc3sccc23)n1CCc1ccccc1	10µM*	-4%	-10	-2	0%	9.3µM*
CCCCn1c(N)c(N(CC(C)C)C(=O)C2CCN(S(=O)(=O)c3ccc(OCC)cc3)CC2)c(=O)[nH]c1=O	?	.	.	.	2%	?
O=C(Nc1ccc2c(c1)OCCO2)c1ccc(Br)c(S(=O)(=O)N2CCOCC2)c1	2.3µM*	7%	52*	32*	1%	-20%
COC(=O)c1ccc(/C=C/c2ccc3cccc(OC(C)=O)c3n2)cc1	35%	-32%	117*	57*	28%	63%
Cc1ccc2c(COC(=O)CNS(=O)(=O)c3ccccc3)cc(=O)oc2c1	.	.	.	.	-6%	.
CC1CCCCC1NC(=O)COc1ncnc2sccc12 (stereo not drawn)	-2%	.	.	.	-7%	?
SMILES	Pf growth 48h	NS1 function inh	Shiga inhibitor	CHX counter	SARS PLpro yeast	Pf growth 96h
COc1cccc(-c2ncc3ccccc3c2COC(=O)N2CCCCC2)c1	?	.	.	.	-4%	?
COC(=O)C1=CN(c2ccc(F)cc2)C=C(C(=O)OC)C1c1ccc([N+](=O)[O-])cc1	7.4µM*	13%	-7	-2	-1%	9.3µM*
CCN(CC)c1ccc(NC(=O)c2cc3ccccc3o2)c(C)c1	-3%	-6%	59*	26*	-3%	-20%
O=C(Nc1nnc(C2CCCCC2)s1)c1ccco1	69%	-43%	80*	34*	5%	?
COc1ccc(-c2c3c(=O)n(C)c(=O)n(C)c3cn2Cc2cccnc2)cc1	6%	-1%	126*	17*	0%	?
O=C(Nc1ccc2c(c1)OCO2)Nc1cnccn1	142%	2%	58*	27*	-3%	.
O=C(NCc1ccc2c(c1)OCO2)c1cccc([N+](=O)[O-])c1	16%	2%	-5	1	-5%	10%
CC(=O)Nc1nc(COc2ccc3ccccc3c2)cs1	.	-12%	97*	52*	-4%	123%
Clc1ccc(OCCCCSc2ncccn2)cc1	.	-12%	20	12	-2%	64%
FC(F)(F)c1cc(-c2ccc(Cl)cc2)nc(NCc2cccnc2)n1	3.7µM*	-19%	-25	-4	-8%	.
Cc1ccc(S(=O)(=O)Nc2nc3ccc(S(C)(=O)=O)cc3s2)cc1	-12%	-2%	-11	-1	-3%	12µM*
CC(=O)c1c(C)[nH]c(C(=O)Nc2cccc3ccccc23)c1C	-25%	-9%	8	5	-5%	?
CN(CCOc1ccc(-c2ccn(S(=O)(=O)c3cccc4ccccc34)n2)cc1)c1ccccn1	10µM*	24%	12	1	?	9.3µM*
Oc1cc2c(cc1CN1CCN(c3cccc(C(F)(F)F)c3)CC1)CCC2	1.7µM*	-2%	-7	-5	-2%	1.2µM*
COc1cccc(OCc2nc3ncc(Br)cc3[nH]2)c1	34%	-5%	31	17*	-1%	?
c1cc(CNc2ccc3c(c2)OCCO3)ccn1	106%	9%	83*	53*	1%	8%
CCC(C(=O)NCc1cccnc1)n1nc(C)n2c(cc3occc32)c1=O (stereo not drawn)	23%	3%	-7	1	-5%	16%
Cc1ccc(-c2nn3cnnc3c3ccccc23)cc1C	?	-8%	-6	-2	-9%	?
COc1cccc(CNc2cnc3ccccc3c2)c1O	i	5%	44*	30*	-2%	?
CC(=O)Nc1ccc2c(c1)nc(CN1CCCC1)n2C	2%	8%	-13	-1	0%	.
COc1ccccc1N/C(N)=N/c1nc(CSc2nc3ccccc3s2)cc(=O)[nH]1	14%	7%	48*	12	?	?
CCCNC(=S)Nc1c(C)n(C)n(-c2ccccc2)c1=O	3%	-1%	-14	-3	0%	0%
COc1ccc(N2C(N)=NC(N)=NC23CCCC3)cc1	0.93µM*	0%	-14	-3	2%	102%
